Source: PubChem
Shown are actives, neighbours in structure and some others; about 7.3% of the full set was active somewhere.
Luc counter – Kinase-Glo luciferase inhibition (counter-screen). Kinase-Glo luciferase, ATP luminescence, 8 min. Potency, µM (top dose mostly 38.3 µM), for the others: top-dose activity change, negative = inhibition, most hits filed as inhibitors. actives 0.28% (n = 200,000). Q27757. AID 1379; further: on the % scale 0 is the no-effect control and ±100 the full control effect; nearly all actives have a fitted effect of over 60% in size
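Recombinant Kinase-Glo luciferase, 10 uM ATP (linear range), luciferin; imidazole pH 7.2 / KCl / MgCl2 / Tween / BSA buffer; 8 min RT; luminescence.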
FLuc counter – firefly luciferase modulation, counter-screen for miR-21 project; P08659; purified FLuc, Km substrates, luminescence inhibition; Potency, µM (highest dose often 57.5 µM), for the others: top-dose activity change, negative = inhibition, actives largely listed as inhibitors; actives 6.9% (n = 360,000); AID 588342;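 further: plate controls were vehicle for no effect and reference inhibitor for full effect; nearly all actives have a fitted effect of over 55% in size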
Target sequence (P08659 whole entry, looked up): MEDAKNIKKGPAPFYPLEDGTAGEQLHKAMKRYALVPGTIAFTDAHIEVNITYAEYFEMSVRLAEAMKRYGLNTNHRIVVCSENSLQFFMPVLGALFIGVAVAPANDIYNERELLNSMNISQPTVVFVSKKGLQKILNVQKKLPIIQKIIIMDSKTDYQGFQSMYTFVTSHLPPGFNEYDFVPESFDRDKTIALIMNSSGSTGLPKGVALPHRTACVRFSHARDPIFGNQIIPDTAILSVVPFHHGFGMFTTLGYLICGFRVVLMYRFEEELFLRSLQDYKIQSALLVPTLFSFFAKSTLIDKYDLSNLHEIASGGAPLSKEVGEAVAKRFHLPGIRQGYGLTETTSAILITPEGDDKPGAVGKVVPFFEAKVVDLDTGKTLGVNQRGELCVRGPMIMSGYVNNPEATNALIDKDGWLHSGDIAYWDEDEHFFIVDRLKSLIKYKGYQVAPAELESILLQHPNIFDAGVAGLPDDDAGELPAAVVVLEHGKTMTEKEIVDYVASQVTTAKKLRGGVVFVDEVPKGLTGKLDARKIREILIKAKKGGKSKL
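Purified P. pyralis luciferase (10nM final) with 10uM D-luciferin and 10uM ATP (Km levels) in 50mM Tris acetate pH 7.5, 10mM Mg acetate, 0.01% Tween-20, 0.05% BSA; qHTS 6-point titration, ~60 µM downward; luminescence read.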
NPC1 prom act – activators of NPC1 promoter; Huh7 NPC1 promoter luciferase reporter, 24 h; Potency, µM (top dose mostly 9.22 µM), for inactives: at the highest dose activation, usual class: activators; actives 2.4% (n = 320,000); AID 485313; further: % of control where 0% means no effect; nearly all actives have a fitted effect of over 60% in size
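NPC1 promoter–luciferase Huh7 cells; 24 h compound; luminescence.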
ELG1 genotoxic – genotoxicity induction in ELG1-luciferase HEK293T cells. actives 1.3% (n = 330,000). Potency, µM (titrated, usually from 46 µM), inactives show at the highest dose activity change, positive = activation, hits mostly activators. HEK293T ELG1-luciferase reporter, luminescence, 16 h. AID 504466; further: % of control where 0% means no effect; nearly all actives have a fitted effect of over 60% in size
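Quantitative HTS format in 1536-well plates. HEK293T ELG1-luciferase reporter cells receive test compound and are incubated 16 hr at 37 °C, 5% CO2; ONE-Glo added, 30 min room temperature, then luminescence read.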
Rab9 prom act – Rab9 promoter activation; Huh7 Rab9 promoter-luciferase reporter, luminescence, 24 h; Potency, µM (titrated, usually from 9.22 µM), for inactives: at the top dose activation, negative = inhibition, hits mostly activators; actives 2.8% (n = 320,000); AID 485297; further: % of control where 0% means no effect; nearly all actives have a fitted effect of over 60% in size
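Huh7 reporter line, Rab9 promoter upstream of luciferase. Compound exposure 24 h at 37 °C in reduced-serum medium with 10% FBS. Read-out: luminescence.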
SMN2 splice up – increases expression of the SMN2 splice variant. Potency, µM (series often up to 46.1 µM), for the others: at the highest dose activity change, positive = activation, most hits filed as activators. HEK293 SMN2-luciferase splicing reporter, luminescence, 30-36 h. actives 2.8% (n = 210,000); further: % of control where 0% means no effect; nearly all actives have a fitted effect of over 55% in size
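qHTS luciferase splicing reporter: luminescence rises when SMN2 exon 7 is included in transfected HEK293 cells. Compound exposure lasted 30-36 h at 37C, with 4.5 mM final sodium butyrate as control, followed by a ONE-Glo read.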
An asterisk follows results filed as active; ? = inconclusive; . = not tested or not shown; [ ] = dose if it differs, or a comment. The call rests on the fitted dose curve; in most records, active means well fitted curve in the direction sought with a large enough effect; inconclusive means small, poorly fitted or top-dose-only effect, or another doubt; inactive means no such curve, though single readings can be large; an effect the other way counts as inactive or inconclusive. Potency means the concentration at half of the fitted maximal effect.

SMILES	Luc counter	FLuc counter	NPC1 prom act	ELG1 genotoxic	Rab9 prom act	SMN2 splice up
COc1ccc(OC)c2c(N3CC(C)OC(C)C3)cc(C(F)(F)F)nc12 (centres undefined)	.	7.6µM*	2.8µM*	?	3.2µM*	.
Cc1occc1C(=O)N/N=C/C=C/c1ccccc1[N+](=O)[O-]	0%	?	2%	6%	-2%	-11%
Cc1ccc(C(=O)Nc2ccc(CC(=O)O)cc2)o1	-11%	?	2%	0%	-1%	?
Oc1ccc(-c2nccc(-c3ccccn3)n2)cc1	.	17µM*	?	?	?	.
COc1ccc(C(=O)N2CCC[C@@]3(CCN(c4ccccc4)C3)C2)cc1	0%	.	.	.	.	-46%
Cc1ccc(Cl)cc1NC(=O)CCCn1c(=O)c2cccn2c2cccnc21	.	-2%	.	.	.	.
Nc1nc(N)nc(CCCc2nc(N)nc(N)n2)n1	-2%[7.66 µM]	.	.	.	.	-4%[9.22 µM]
CCOc1ccc(Oc2nc(NCC(C)C)nc(OC)n2)nn1	1%	1%	-1%	?	-1%	23%
Cc1ccc2nsnc2c1NS(=O)(=O)c1c(C)ccc2nsnc12	-2%	3%	2%	0%	-6%	3%
CC(=O)Nc1ccc(Nc2cc(C)nc3c(-c4ccc(Cl)cc4)cnn23)cc1	2%	-17%	2.2µM*	6%	2.5µM*	?
Cc1nc(-c2ccc(S(=O)(=O)NCc3ccc(N(C)C)cc3)cc2)co1	.	-11%	.	.	.	.
Cc1c(CC(=O)NCCCC(=O)O)c(=O)oc2cc3oc4c(c3cc12)CCCC4	.	21µM*	0%	2%	-3%	.
CCOC(=O)c1ccc(N2CCN(c3ccccc3F)CC2)c(NC(=O)Nc2ccc(Cl)c(Cl)c2)c1	.	0%	.	.	.	.
O=C1CCCC(O)=C1C=Nc1ccc2c(c1)oc1ccccc12	-1%	2.1µM*	25%	0%	?	?
COc1cc(C=O)ccc1OCc1ccncc1	.	?	-7%	1%	1%	.
O=C(Nc1cc2c3c(c1)CC(=O)N3CCC2)c1ccc(Br)cc1	.	15µM*	0%	11%	0%	.
Cc1ccc(NCCC(=O)c2cccs2)cc1	0%	21µM*	?	?	2.8µM*	23%
COc1ccc(C2=NN(c3ccccc3)C(c3cn(CCC(=O)O)nc3-c3ccccc3)C2)cc1 (centres undefined)	1%	4.3µM*	7%	4%	16%	11%
COc1ccccc1/C=C/C=N/NC(=O)c1ccncc1	3%	?	0%	1%	0%	9%
CCC/C(C)=C/c1ccc(CC)cn1	.	9.5µM*	1%	0%	0%	.
O=C(N/N=C/c1ccccn1)c1cc(Br)ccc1O	.	15µM*	-1%	?	7%	.
CCCN(CCC)C(=O)CSc1nnc2cc(C)c3ccccc3n12	.	-2%	.	.	.	.
O=C(Nc1ccc(CN2CCOCC2)cc1)c1cc2ccccn2n1	-16%	1.2µM*	0.32µM*	?	0.45µM*	?
Cc1ccc(NC(=O)C2CCN(S(=O)(=O)c3c(C)noc3C)CC2)c(C)c1	.	-2%	.	.	.	-11%
CCCCCN1C(C(=O)c2ccccc2)=C(NC(=O)c2ccc(OC)cc2)c2ccccc2S1(=O)=O	.	1%	.	.	.	-13%
SMILES	Luc counter	FLuc counter	NPC1 prom act	ELG1 genotoxic	Rab9 prom act	SMN2 splice up
CC(=O)c1sc(NC(=O)c2cnc(Cl)c(Cl)c2)nc1C	.	?	3%	?	-4%	.
O=C(CSc1nc(-c2ccccc2)nc2c1CCCC2)c1ccc(F)cc1	.	0%	.	.	.	0%
CCc1ccc2nc(N)sc2c1	-5%	11µM*	2.2µM*	?	3.5µM*	20µM*
O=C(c1ccccc1)c1cc2ccccc2oc1=O	.	-12%	16%	10%	13%	.
O=c1cc(-c2ccccc2F)[nH]c2cc3c(cc12)OCO3	.	.	?	.	-5%[46.1 µM]	.
COc1cccc(NC(=O)CNC(=O)Cn2c(C)cc3ccccc3c2=O)c1	.	1%	.	.	.	7%
COc1cccc(CNc2cc(C)nc3nc(-c4ccc(C)cc4)nn23)c1	.	1.7µM*	.	.	.	.
